The structures appear in SMILES notation. A number with no mark means an inactive call. Active and inactive are the calls of the source. Unless noted, calls come from the whole dose curve; as a rule, active = well fitted curve in the direction sought with a large enough effect in the repeat runs; inconclusive = weak or mixed curves; inactive = no such curve, though single readings can be large; an effect the other way counts as inactive or inconclusive.

Test [1] in a line: qHTS assay to identify small molecule antagonists of the thyroid receptor (TR) signaling pathway (AID 743065). Note: nearly all actives have a fitted effect of over 55% in size. Note: potency is the fitted concentration of half-maximal effect. The method in brief: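 Antagonism measured as loss of luciferase signal in GH3 cells stably carrying a TRE-luciferase reporter, co-treated with compound and T3 (1 nM final) for 23.5 h at 37 C. Viability was read in the same well by CellTiter-Fluor.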
Test [2] relates to thyroid hormone receptor (rat, GH3 cells). The test is described as follows: qHTS assay to identify small molecule agonists of the thyroid receptor (TR) signaling pathway (AID 743066; calls by dose curve).
Test [3] is described as follows: qHTS assay to identify small molecule antagonists of the estrogen receptor alpha (ER-alpha) signaling pathway - cell viability counter screen (AID 743074; calls by dose curve;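 note: HEK293 cells carrying ER-alpha-UAS-bla reporter stimulated with 17beta-estradiol; nearly all actives have a fitted effect of over 45% in size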).
Test [4] is described as follows: qHTS assay to identify small molecule antagonists of the estrogen receptor alpha (ER-alpha) signaling pathway using the BG1 cell line - cell viability counter screen (AID 743081).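 Note: compound given together with 17beta-estradiol as the ER stimulus; nearly all actives have a fitted effect of over 45% in size.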
Test [5] has as its target Aromatase (Homo sapiens) (UniProt P11511). The test is described as follows: qHTS assay to identify aromatase inhibitors (AID 743083). Note: nearly all actives have a fitted effect of over 55% in size. Note: potency is the fitted concentration of half-maximal effect.
In test [6] the target is Estrogen receptor (Homo sapiens) (UniProt P03372). The experiment in a line: qHTS assay to identify small molecule antagonists of the estrogen receptor alpha (ER-alpha) signaling pathway (AID 743069; active = well fitted curve in the direction sought with a large enough effect in the signal ratio in the repeat runs, not every such curve was filed as active; inconclusive = weak or mixed curves, or effect the other way; inactive = no such curve, though single readings can be large or run the other way; the % refers to the signal ratio). The method in brief:
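Compound effects are measured against 17beta-estradiol stimulation in HEK293 cells with a UAS-controlled beta-lactamase reporter for ER-alpha. Exposure lasts 18 hr at 37C; LiveBLAzer B/G FRET substrate follows for 2 hr at room temperature.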

Test [7] has the same target. The experiment in a line: qHTS assay to identify small molecule agonists of the estrogen receptor alpha (ER-alpha) signaling pathway (AID 743075; calls by dose curve; note: potency is the fitted concentration of half-maximal effect).
A short description of test [8]: qHTS assay to identify small molecule antagonists of the estrogen receptor alpha (ER-alpha) signaling pathway using the BG1 cell line (AID 743080; calls by dose curve;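 note: BG1 cells stimulated with 17beta-estradiol alongside compound; nearly all actives have a fitted effect of over 25% in size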; note: potency is the fitted concentration of half-maximal effect). An outline of the steps:
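Endogenous full-length ER-alpha in BG1-Luc-4E2 cells drives a stably integrated 4×ERE luciferase gene; compounds were tested against 17beta-estradiol over 21.5 h, with luminescence and multiplexed viability fluorescence recorded.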

Test [9] deals with Estrogen receptor (Homo sapiens) (UniProt P03372). The experiment in a line: qHTS assay to identify small molecule agonists of the estrogen receptor alpha (ER-alpha) signaling pathway using the BG1 cell line (AID 743079). Note: nearly all actives have a fitted effect of over 20% in size. Note: potency is the fitted concentration of half-maximal effect. The note with it: BG1Luc4E2 cells, ERE-luciferase agonist, 22 h.
Sequence of Estrogen receptor (Homo sapiens) (P03372 whole entry, looked up): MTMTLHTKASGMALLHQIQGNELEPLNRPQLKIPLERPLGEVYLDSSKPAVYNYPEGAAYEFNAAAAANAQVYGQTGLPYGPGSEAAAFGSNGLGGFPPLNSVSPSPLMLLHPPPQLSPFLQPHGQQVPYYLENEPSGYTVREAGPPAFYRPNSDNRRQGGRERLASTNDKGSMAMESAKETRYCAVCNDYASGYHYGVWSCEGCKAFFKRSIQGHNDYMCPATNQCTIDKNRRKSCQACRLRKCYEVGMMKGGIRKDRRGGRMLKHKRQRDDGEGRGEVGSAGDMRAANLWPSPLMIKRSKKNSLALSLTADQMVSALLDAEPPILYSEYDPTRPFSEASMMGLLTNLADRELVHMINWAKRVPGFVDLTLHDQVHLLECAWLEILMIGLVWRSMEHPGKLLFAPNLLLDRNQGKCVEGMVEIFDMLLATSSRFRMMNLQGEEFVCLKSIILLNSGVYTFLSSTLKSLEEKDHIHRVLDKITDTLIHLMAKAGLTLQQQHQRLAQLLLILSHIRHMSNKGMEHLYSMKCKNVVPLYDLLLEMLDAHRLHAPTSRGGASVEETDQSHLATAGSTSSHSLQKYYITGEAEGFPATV
% is set by controls: 0 for no effect and ±100 for the full control effect.

Sequence of Aromatase (Homo sapiens) (P11511 whole entry, looked up): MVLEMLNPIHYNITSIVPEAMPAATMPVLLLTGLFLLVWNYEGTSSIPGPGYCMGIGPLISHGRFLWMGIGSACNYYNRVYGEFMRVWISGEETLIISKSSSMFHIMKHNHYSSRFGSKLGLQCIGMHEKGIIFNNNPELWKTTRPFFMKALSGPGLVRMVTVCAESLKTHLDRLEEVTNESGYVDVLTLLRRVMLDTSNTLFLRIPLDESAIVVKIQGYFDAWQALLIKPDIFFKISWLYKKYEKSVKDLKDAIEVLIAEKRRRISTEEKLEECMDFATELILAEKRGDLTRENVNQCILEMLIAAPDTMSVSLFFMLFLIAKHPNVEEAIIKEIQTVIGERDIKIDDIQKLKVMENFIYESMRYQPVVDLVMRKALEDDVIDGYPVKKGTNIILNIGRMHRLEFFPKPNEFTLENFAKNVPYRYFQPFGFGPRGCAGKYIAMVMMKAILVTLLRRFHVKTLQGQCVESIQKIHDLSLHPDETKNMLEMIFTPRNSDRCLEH

Turning to `NCC1(CC(=O)O)CCCCC1`, the Potency result in test [1], in test [2], in test [3], in test [4] and in test [5] was “inactive” in each case.

For `CCCOc1nn(C(=O)NS(=O)(=O)c2ccccc2C(=O)OC)c(=O)n1C`, the Potency result in test [2], in test [4] and in test [5] was “inactive” throughout.

Turning to `CN(C)C1CCCCC1`, the Potency result in test [2], in [6], in test [3], in test [7], in test [8] and in test [4] was “inactive” each time. The Potency entry in test [5] was “inactive”.

Take `N#CN`: the Potency entry in test [2], in test [6], in test [3], in test [7], in test [8] and in test [4] was “inactive” in each case. Moreover, the Potency result in [5] was “inactive”. Also, the figures for the activation in test [9] (at 70.3 µM (top of the series)) and in test [9] (at 260 µM (top of the series)) were -14.8% and -1.65%, respectively.

With `[P]#[In]`, the Potency result in test [1], in test [2], in test [3], in [4] and in test [5] was “inactive” throughout.

As to `CC(C)(O)C(Cl)(Cl)Cl`, the Potency entry in test [6], in test [7], in test [8] and in test [5] was “inactive” in each case. For the same compound, the activation in [9] (at 70.3 µM (top of the series)) was 7.26%.

Turning to `O=C1CCCCC1Cl` (centres undefined), the Potency entry in test [2], in test [4] and in test [5] was “inactive” throughout.

For the compound `CC(C)(N)Cc1ccc(Cl)cc1`, the Potency entry in [2], in test [6], in test [3], in test [7], in test [8] and in [4] was “inactive” throughout. The Potency result in test [5] was “inactive”. Also, in test [9] (at 70.3 µM (top of the series)), the activation was 0.193%.

With `Clc1cc2c(cc1Cl)Oc1cc(Cl)c(Cl)cc1O2`, the values for the activation in test [2], in test [7] and in test [9] (at 0.341 µM (top of the series)) were -1.12% [at 0.329 µM], -4.62% [at 0.274 µM] and -0.247%, respectively. Moreover, in test [6], the activity, negative = inhibition was -7.88% [at 0.274 µM]. Further, in [3], the activity, negative = cytotoxicity is 14.4% [at 0.274 µM]. Besides, the Potency in [8] was 0.0007 µM (active). Besides, in test [4], the activity change, negative = cytotoxicity was -0.0382% [at 0.341 µM].

On to `CC(C)N(Cc1ccccc1)C(=O)C(C)(C)C`, for which the Potency result in test [1], in [2], in test [3], in test [4] and in test [5] was “inactive” throughout.

In the case of `CCC1(c2ccccc2)C(=O)N(COC)C(=O)N(COC)C1=O`, the Potency entry in test [1], in test [2], in test [3], in test [4] and in test [5] was “inactive” in each case.

As for `CC[C@@H](CO)NC(=O)[C@@H]1C=C2c3cccc4[nH]cc(c34)C[C@H]2N(C)C1`, the Potency result in [2], in test [3], in test [7], in test [4] and in [5] was “inactive” in each case. In test [9] (at 70.3 µM (top of the series)), the activation was 2.56%.

`CON(C)C(=O)Nc1ccc(Br)cc1`: the Potency result in test [2], in test [3], in test [4] and in test [5] was “inactive” each time.

Regarding `C=CCN1CC[C@]23CCCC[C@H]2[C@H]1Cc1ccc(O)cc13`, the Potency in test [1] is 29.8 µM (active). For the same compound, the Potency entry in test [2], in test [3], in test [4] and in test [5] was “inactive” throughout.

Take `CON(C)C(=O)Nc1ccc(Br)c(Cl)c1`: the Potency result in test [2], in test [3], in test [4] and in [5] was “inactive” in each case.

With `Oc1ccc2c3c1O[C@H]1[C@@H](O)C=C[C@H]4[C@@H](C2)NCC[C@@]341`, the Potency result in test [2], in test [3] and in test [5] was “inactive” each time.

As to `C[C@]12C=CC(=O)C=C1CC[C@@H]1[C@@H]2CC[C@@]2(C)[C@H]1CC[C@]2(C)O`, the Potency result in [2], in test [3], in [8], in test [4] and in test [5] was “inactive” each time. Besides, the Potency is 0.425 µM [inconclusive] (active) in [7] and 0.15 µM (active) in [9].

Regarding `CCN[C@@H](C)Cc1cccc(C(F)(F)F)c1`, the Potency entry in test [2], in [6], in test [3], in test [7], in test [8] and in [4] was “inactive” each time. Also, the Potency result in test [5] is “inactive”. The activation in [9] (at 70.3 µM (top of the series)) is -18%.

For the compound `CCOP(=S)(OCC)Oc1ccc(Cl)cc1Cl`, the Potency entry in test [2], in test [6], in test [3], in test [7], in [4] and in [5] was “inactive” throughout.

In the case of `CCC(=O)OC1(c2ccccc2)CCN(C)CC1`, the Potency result in test [1], in test [2], in test [3], in [4] and in [5] was “inactive” each time.

Take `O=C(NC(=O)c1c(F)cccc1F)Nc1cc(Cl)c(F)c(Cl)c1F`: the Potency entry in [6], in test [3], in test [7], in test [8], in test [4] and in test [5] was “inactive” in each case. In addition, the activation in test [9] (at 70.3 µM (top of the series)) is 11.8%.

On to `C[N+]1(C)CCCCC1`, for which the Potency result in test [1], in test [3], in test [4] and in test [5] was “inactive” in each case.

Regarding `CN1C(=O)COc2c(C(=O)NC3CN4CCC3CC4)cc(Cl)cc21` (centres undefined), the Potency result in test [2], in test [6], in test [3], in test [7] and in test [5] was “inactive” each time. The activation in test [9] (at 70.3 µM (top of the series)) is 18.3%.

For the compound `CCc1cc(OC)c(C[C@H](C)N)cc1OC`, the Potency in [1] is 31.9 µM (active). The Potency result in test [2], in [3] and in test [5] was “inactive” in each case.

On to `C[C@H](CN1CCOCC1)C(C(=O)N1CCCC1)(c1ccccc1)c1ccccc1`, for which the Potency entry in test [2], in test [6], in [7], in test [8] and in [5] was “inactive” throughout. The activation in [9] (at 95 µM (top of the series)) is -2.63%.

With `COC1=CC(=O)O[C@@H](/C=C/c2ccccc2)C1`, the Potency entry in test [1], in [2], in [4] and in [5] was “inactive” throughout.

Consider `C[C@@H](N)[C@@H](O)c1ccccc1`, for which the Potency entry in [1], in test [2], in test [3], in test [4] and in [5] was “inactive” throughout.

`CCN[C@H](C)Cc1cccc(C(F)(F)F)c1`: the Potency entry in test [2], in [6], in test [3], in [7], in test [8] and in test [4] was “inactive” each time. For the same compound, the Potency entry in [5] is “inactive”. Also, the activation in test [9] (at 70.3 µM (top of the series)) was -8.58%.

Take `O=C(Cl)OCc1ccccc1`: the Potency entry in test [6], in [3], in test [7], in test [8], in [4] and in test [5] was “inactive” each time. Also, the activation in test [9] (at 95 µM (top of the series)) is -4.92%.

Regarding `O=C(Cl)CCl`, the Potency result in [2], in [6], in [3], in [7], in [8] and in test [4] was “inactive” each time. For the same compound, in test [5], the Potency result was “inactive”. Also, the activation in [9] (at 95 µM (top of the series)) is 0.754%.

On to `CC[C@H](O)C(C[C@H](C)N(C)C)(c1ccccc1)c1ccccc1`, for which the Potency result in test [6], in [3], in test [7], in [8], in test [4] and in test [5] was “inactive” throughout. Moreover, in test [9] (at 95 µM (top of the series)), the activation was -12.1%.

As for `ClCCCCl`, the Potency result in test [1], in test [2], in test [3], in test [4] and in [5] was “inactive” throughout.

For the compound `COc1ccc2c(C(=O)c3ccc(Cl)cc3)c(C)n(CC(=O)O)c2c1`, the Potency result in [1], in [2], in test [3], in test [4] and in [5] was “inactive” in each case.

In the case of `ClCCCCCCCl`, the Potency entry in [1], in [2], in [3], in test [4] and in [5] was “inactive” throughout.

On to `CNC(=O)NC(O)C(Cl)(Cl)Cl` (centres undefined), for which the Potency result in test [2], in test [6], in [3], in test [7], in [8] and in test [4] was “inactive” throughout. Moreover, the Potency result in test [5] is “inactive”. In addition, the activation in [9] (at 70.3 µM (top of the series)) is 2.72%.

`CCC(=O)c1ccc(Cl)cc1`: the Potency entry in test [1], in test [2], in [3], in [4] and in [5] was “inactive” in each case.

Take `Oc1ccc(Cc2ccc(O)cc2)cc1`: the Potency result in [1], in test [6], in test [3], in test [8], in test [4] and in test [5] was “inactive” throughout. Also, the Potency in [7] was 15.6 µM [inconclusive] (active); in test [9] it was 2.45 µM (active).

On to `C=CC=O`, for which the Potency entry in [3], in test [4] and in test [5] was “inactive” in each case.

On to `C=C(Cl)CSC(=S)N(CC)CC`, for which the Potency result in [2], in [3] and in test [4] was “inactive” throughout. In addition, the Potency in test [5] was 26.6 µM (active).

Take `CCCCCCC1CCOC1=O` (centres undefined): the Potency entry in test [1], in test [2], in test [3], in [4] and in [5] was “inactive” in each case.

(Values after PubChem BioAssay (Tox21).)
